# Screen size: about 39,000 compounds; about 3,300 (8.5%) were called active. What follows is part of a selection rich in actives, with near analogues and random picks from the rest.
# Tested on: HepG2
# Experiment: cytotoxicity call (relative viability < 0.9)
# Settings: 10 µM
row,SMILES,cytotoxicity call
1,COc1ccc(S(=O)(=O)N[C@@H]2CC[C@@H](CC(=O)N3CCN(c4ccccc4)CC3)O[C@@H]2CO)cc1,inactive
2,Cc1noc(C)c1NC(=O)Nc1ccc2c(c1)C(=O)N([C@H](C)CO)C[C@H](C)[C@@H](CN(C)Cc1ccc(Cl)c(Cl)c1)OCCCC[C@H](C)O2,inactive
3,C[C@H]1CCCCO[C@@H](CN(C)C(=O)Nc2cccc3ccccc23)[C@@H](C)CN([C@@H](C)CO)C(=O)c2cc(NC(=O)Cc3ccccc3)ccc2O1,active
4,C[C@@H]1CN([C@H](C)CO)C(=O)c2cc(NC(=O)NC3CCCCC3)ccc2O[C@@H](C)CCCCO[C@@H]1CN(C)S(=O)(=O)c1ccc(F)cc1,inactive
5,COc1ccc(-c2cc(=O)c3c(O)c(OC)c(OC)c(OC)c3o2)cc1OC,active
6,CC(C)NC(=O)Nc1ccc2c(c1)CC(=O)N([C@H](C)CO)C[C@@H](C)[C@@H](CN(C)Cc1ccc(-c3ccccc3)cc1)O2,active
7,O=C(OC[C@H]1O[C@@H](OC(=O)c2cc(O)c(O)c(O)c2)[C@H](O)[C@@H](O)[C@@H]1O)c1cc(O)c(O)c(O)c1,inactive
8,C[C@H]1CN([C@@H](C)CO)C(=O)c2cc(NC(=O)Nc3cccc4ccccc34)ccc2O[C@H]1CN(C)C(=O)Nc1ccccc1,active
9,C[C@@H]1CCCCO[C@H](CN(C)C(=O)Nc2cccc3ccccc23)[C@@H](C)CN([C@@H](C)CO)C(=O)c2cc(NC(=O)C3CCCCC3)ccc2O1,inactive
10,CN(C)Cc1nc2c([nH]1)c(=O)[nH]c(=O)n2C,active
11,C[C@H]1CN([C@@H](C)CO)S(=O)(=O)c2ccc(C#Cc3ccccc3F)cc2O[C@H]1CN(C)C(=O)c1ccc2c(c1)OCO2,inactive
12,Cc1cccn2c(CN)cnc12,inactive
13,Cc1ccc(-c2ccc3c(c2)O[C@H](CN(C)C(=O)NC(C)C)[C@H](C)CN([C@@H](C)CO)S3(=O)=O)cc1,inactive
14,COc1cc(OC)c(C(=O)CCCN2CCCC2)c(OC)c1.Cl,inactive
15,C[C@H](CO)N1C[C@H](C)[C@@H](CN(C)Cc2ccc3c(c2)OCO3)OCCCC[C@H](C)Oc2ccc(NC(=O)Cc3ccccc3)cc2C1=O,inactive
16,CC(C)NC(=O)N(C)C[C@H]1Oc2ccc(NC(=O)CCCN(C)C)cc2C(=O)N([C@H](C)CO)C[C@H]1C,inactive
17,C[C@@H]1CN([C@@H](C)CO)S(=O)(=O)c2ccc(Br)cc2O[C@H]1CN(C)Cc1ccc(-c2ccccc2)cc1,inactive
18,CC(CN(C)C)CN1c2ccccc2Sc2ccccc21.O=C(O)C(O)C(O)C(=O)O (configuration not stated),active
19,C[C@H]1CN([C@@H](C)CO)C(=O)c2c(c3ccccc3n2C)-c2ccccc2CO[C@@H]1CN(C)CC1CCCCC1,active
20,N#Cc1c(Oc2ccc(F)c(NC(=O)Cc3cccc(C(F)(F)F)c3)c2)ccc2nc(NC(=O)C3CC3)sc12,active
21,C[C@@H]1CCCCO[C@@H](CN(C)S(=O)(=O)c2ccc(Cl)cc2)[C@H](C)CN([C@H](C)CO)C(=O)c2cc(NC(=O)CCC(F)(F)F)ccc2O1,active
22,C[C@H](CO)N1C[C@H](C)[C@H](CN(C)C(=O)Nc2ccc(C(F)(F)F)cc2)Oc2c(NC(=O)NC3CCCCC3)cccc2C1=O,active
23,COc1ccc(NC(=O)Nc2ccc3c(c2)CC(=O)N([C@H](C)CO)C[C@@H](C)[C@@H](CN(C)Cc2ccc(C(=O)Nc4ccccc4N)cc2)O3)cc1,active
24,COc1ccc([Si](C)(C)[C@@H]2[C@@H](CCO)O[C@]3(C(=O)N(Cc4ccc(N5C(=O)c6ccccc6Oc6ccccc65)cc4)c4ccccc43)[C@H]2C)cc1,active

row,SMILES,cytotoxicity call
1,O=C(C[C@@H]1C=C[C@H](NS(=O)(=O)c2ccc(F)cc2)[C@H](CO)O1)N1CCC(Cc2ccccc2)CC1,inactive
2,C[C@@H]1CN([C@H](C)CO)C(=O)c2cc(NC(=O)Nc3ccc(C(F)(F)F)cc3)ccc2O[C@H]1CN(C)Cc1ccncc1,inactive
3,COc1ccc(C(=O)Nc2ccc(CN3C(=O)[C@@]4(O[C@@H](CC(=O)N(CCO)Cc5ccccc5)[C@H]([Si](C)(C)c5ccc(OC)cc5)[C@H]4C)c4ccccc43)cc2)cc1,inactive
4,C[C@H]1CN([C@@H](C)CO)C(=O)c2cc(NC(=O)Nc3cccc4ccccc34)ccc2O[C@H]1CN(C)S(=O)(=O)c1ccc(F)cc1,inactive
5,Cc1noc(C)c1NC(=O)N(C)C[C@@H]1Oc2c(NS(=O)(=O)c3ccccc3)cccc2C(=O)N([C@@H](C)CO)C[C@@H]1C,inactive
6,COCCNCc1ccc(-c2cc3nccc(Oc4ccc(NC(=O)C5(C(=O)Nc6ccc(F)cc6)CC5)cc4F)c3s2)nc1,active
7,Cc1ccc(S(=O)(=O)N(C)C[C@@H]2OCCCC[C@H](C)Oc3ccc(NS(=O)(=O)c4ccc(F)cc4)cc3C(=O)N([C@H](C)CO)C[C@H]2C)cc1,inactive
8,O=C1N[C@@H](CC(=O)N2CCN(CCc3ccncc3)CC2)C(=O)Nc2ccccc21,inactive
9,O=C(C[C@@H]1CC=CCCC(=O)OC[C@@H](Cc2c[nH]c3ccccc23)NC1=O)N[C@@H](CO)Cc1ccccc1,inactive
10,COc1ccc(S(=O)(=O)Nc2ccc3c(c2)CC(=O)N([C@H](C)CO)C[C@@H](C)[C@H](CN(C)C)O3)cc1,inactive
11,C[C@@H]1CN([C@@H](C)CO)C(=O)c2cc(NC(=O)Nc3ccc(F)cc3)ccc2O[C@@H]1CN(C)C(=O)Nc1ccc(C(F)(F)F)cc1,inactive
12,COc1cccc(S(=O)(=O)Nc2ccc3c(c2)OC[C@@H](C)N(C(=O)Cc2cccnc2)C[C@@H](C)[C@@H](OC)CN(C)C3=O)c1,inactive
13,CC(C)NC(=O)N(C)C[C@@H]1Oc2ncc(-c3ccc(C(=O)N(C)C)cc3)cc2C(=O)N([C@@H](C)CO)C[C@H]1C,inactive
14,C[C@H](CO)N1C[C@H](C)[C@H](CN(C)S(=O)(=O)c2cn(C)cn2)Oc2ccc(NC(=O)Nc3ccc4c(c3)OCO4)cc2C1=O,inactive
15,CN1CCN(C(=O)C[C@H]2CC[C@H]3[C@@H](COC[C@H](O)CN3CC3CCCC3)O2)CC1,inactive
16,C[C@H]1CN([C@@H](C)CO)C(=O)Cc2cc(NC(=O)NC3CCCCC3)ccc2O[C@@H]1CN(C)S(=O)(=O)c1cn(C)cn1,inactive
17,O=C(C[C@H]1C[C@H]2c3cc(NC(=O)c4ccc5c(c4)OCO5)ccc3O[C@H]2[C@H](CO)O1)NCCN1CCCCC1,inactive
18,NC(=NC(=O)N1CCOCC1)c1ccccc1,inactive
19,CC(C)N1C[C@H](C)[C@@H](CN(C)Cc2ccccc2Cl)Oc2c(NC(=O)c3ccncc3)cccc2C1=O,inactive
20,Nc1ncnc2c1ncn2[C@H]1O[C@H](COP(=O)(O)O)[C@@H](O)[C@H]1O,inactive
21,Cc1noc(C)c1NC(=O)N(C)C[C@H]1Oc2ccc(NC(=O)Cn3cnnn3)cc2C(=O)N([C@@H](C)CO)C[C@@H]1C,inactive
22,C[C@@H]1CN([C@H](C)CO)C(=O)c2cccc(NC(=O)c3ccc(-c4nccs4)cc3)c2O[C@H]1CN(C)C(=O)Nc1ccc2c(c1)OCO2,inactive
23,Nc1cccc2c(=O)[nH][nH]c(=O)c12,inactive
24,Cn1c(=O)c2cc(S(=O)(=O)NCCC(=O)NC3CCCC3)ccc2n(C)c1=O,active

row,SMILES,cytotoxicity call
1,Cc1noc(C)c1NC(=O)N(C)C[C@H]1OCCCC[C@H](C)Oc2ccc(NS(=O)(=O)c3ccccc3)cc2C(=O)N([C@@H](C)CO)C[C@@H]1C,inactive
2,COc1ccccc1-c1cnc2c(c1)C(=O)N([C@@H](C)CO)C[C@H](C)[C@@H](CN(C)C(=O)c1ccncc1)O2,inactive
3,C=CC1=C(C(=O)O)N2C(=O)C(NC(=O)C(=NOCC(=O)O)c3csc(N)n3)C2SC1 (configuration not stated),active
4,C[C@H](CO)N1C[C@H](C)[C@@H](CN(C)Cc2ccc(Cl)c(Cl)c2)Oc2ccc(NC(=O)Cc3ccccc3)cc2CC1=O,inactive
5,C[C@H]1CN([C@@H](C)CO)C(=O)c2cccc(NC(=O)c3cnccn3)c2O[C@H]1CN(C)C(=O)Nc1ccc2c(c1)OCO2,inactive
6,C[C@@H]1O[C@@H](OC[C@H]2O[C@@H](Oc3c(-c4ccc(O)cc4)oc4cc(O)cc(O)c4c3=O)[C@H](O)[C@@H](O)[C@@H]2O)[C@H](O)[C@H](O)[C@H]1O,inactive
7,C[C@@H]1CN([C@H](C)CO)C(=O)c2cc(NS(=O)(=O)c3ccc(F)cc3)ccc2O[C@@H]1CN(C)S(=O)(=O)c1ccc(F)cc1,inactive
8,C[C@@H]1CCCCO[C@@H](CN(C)C)[C@@H](C)CN([C@H](C)CO)C(=O)c2cc(NS(=O)(=O)c3cn(C)cn3)ccc2O1,inactive
9,COc1ccc(NC(=O)Nc2ccc3c(c2)C(=O)N([C@@H](C)CO)C[C@@H](C)[C@@H](CN(C)Cc2ccc(Cl)c(Cl)c2)O3)cc1,inactive
10,C[C@@H]1CCCCO[C@@H](CN(C)CC2CC2)[C@H](C)CN([C@@H](C)CO)C(=O)c2cc(NC(=O)Nc3cccc4ccccc34)ccc2O1,inactive
11,C[C@@H]1CN([C@H](C)CO)C(=O)Cc2cc(NC(=O)Nc3ccc4c(c3)OCO4)ccc2O[C@H]1CN(C)S(=O)(=O)c1cn(C)cn1,inactive
12,Cc1ccc(/C=N/Nc2cnnc(=O)[nH]2)o1,inactive
13,C[C@H](CO)N1C[C@H](C)[C@@H](CN(C)Cc2ccc(Cl)c(Cl)c2)Oc2ccc(NC(=O)C3CCCCC3)cc2C1=O,inactive
14,COc1ccc(NC(=O)Nc2ccc3c(c2)C(=O)N([C@H](C)CO)C[C@H](C)[C@@H](CN(C)Cc2ccncc2)OCCCC[C@H](C)O3)cc1,inactive
15,C[C@H](CO)N1C[C@H](C)[C@@H](CN(C)C(=O)c2ccccc2)OCCCC[C@H](C)Oc2ccc(NS(=O)(=O)c3ccccc3)cc2C1=O,inactive
16,C[C@@H]1CN([C@@H](C)CO)C(=O)Cc2cc(NC(=O)Nc3ccc4c(c3)OCO4)ccc2O[C@@H]1CN(C)Cc1ccc(Oc2ccccc2)cc1,active
17,C[C@H]1CN([C@@H](C)CO)C(=O)Cc2cc(NC(=O)CCN3CCOCC3)ccc2O[C@H]1CN(C)Cc1ccc(C(=O)Nc2ccccc2N)cc1,inactive
18,CC(O)(P(=O)([O-])O)P(=O)([O-])O.[Na+].[Na+],inactive
19,Cc1noc(C)c1S(=O)(=O)Nc1ccc2c(c1)C(=O)N([C@H](C)CO)C[C@@H](C)[C@@H](CN(C)S(=O)(=O)c1cn(C)cn1)OCCCC[C@@H](C)O2,inactive
20,Cc1noc(C)c1S(=O)(=O)N(C)C[C@@H]1Oc2ccc(NC(=O)Cn3cnnn3)cc2CC(=O)N([C@@H](C)CO)C[C@@H]1C,inactive
21,Cc1noc(C)c1NC(=O)Nc1cccc2c1O[C@@H](CN(C)Cc1ccc(Oc3ccccc3)cc1)[C@H](C)CN([C@@H](C)CO)C2=O,inactive
22,C[C@@H]1CCCCO[C@H](CN(C)S(=O)(=O)c2ccccc2)[C@H](C)CN([C@@H](C)CO)C(=O)c2cc(NS(=O)(=O)c3ccc(Cl)cc3)ccc2O1,inactive
23,CC(CN(C)C)CN1c2ccccc2CCc2ccccc21.O=C(O)C=CC(=O)O (configuration not stated),active
24,COc1ccc(S(=O)(=O)Nc2ccc3c(c2)CC(=O)N([C@@H](C)CO)C[C@H](C)[C@@H](CN(C)S(=O)(=O)c2ccccc2)O3)cc1,inactive

# — the antibiotic and cytotoxicity screens of Wong et al. (2023)
